PubChem BioAssay AID1347075 (National Center for Advancing Translational Sciences (NCATS), 2019)
The whole screen tested about 400,000 compounds, of which about 5,500 (1.4%) were called active. About 9% were inconclusive and are not listed. What follows is part of a selection rich in actives, with near analogues and random picks from the rest. Unmarked numbers belong to inactive results. Calls come from the whole dose curve; as a rule, active = well fitted cell-killing curve with a large enough effect; inconclusive = small, poorly fitted or top-dose-only effect, or effect the other way; inactive = flat fitted curve, though single readings scatter.

Assay: qHTS assay for MDR1-selective chemotherapeutics: Primary screen using the parental adenocarcinoma cell KB-3-1; note: nearly all actives have a fitted effect of over 60% in size
Conditions: KB-3-1 viability, CellTiter-Glo ATP luminescence, 72 h; series mostly up to 46.1 µM; activity change, negative = cytotoxic: at the top concentration
Method in brief: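 Cytotoxicity in the drug-sensitive parental line KB-3-1 was scored as loss of CellTiter-Glo luminescence following 72 h incubation with compound. Values come from curve fitting of normalized concentration-response data.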
% is set by controls: 0 for no effect and ±100 for the full control effect; potency is the fitted concentration of half-maximal effect.

SMILES	activity change, negative = cytotoxic	Potency
CCOc1ccccc1NC(=O)c1ccc2c(c1)CCN2S(=O)(=O)c1ccc(C)cc1	0%	
COc1ccc(S(=O)(=O)NCc2cccn2Cc2cccc(C)c2)cc1	1.09%	
CCOc1ccc(CCNC(=O)c2cc3c(=O)n(C)c4ccccc4c3n2C)cc1	2.46%	
Cc1cc2ccccc2n1CCNC(=O)c1ccc(F)cc1	-0.098%	
Cc1ccc(-c2cc(C(=O)N/N=C/C=C/c3ccccc3)n[nH]2)o1	-26.5%	
Cc1cccc(NC(=O)Cn2cc(S(=O)(=O)Cc3ccccc3Cl)c3ccccc32)c1	-25.9%	
NS(=O)(=O)c1ccc(NC(=O)COc2ccc(S(=O)(=O)NC3CCCCC3)cc2)cc1	0.732%	
COc1ccc(C)c(Cn2c(-c3nonc3N)nc3ccccc32)c1		2.31 µM (active)
O=C(CSc1cn(CC(=O)N2CCOCC2)c2ccccc12)Nc1ccccc1	6.27%	
C=C1C=C(C(F)F)n2ncc(C(=O)NCCc3ccccc3OC)c2N1	0%	
COc1ccc(C(C#N)=C2C=CC(=NO)c3ccccc32)cc1		0.82 µM (active)
O=C(Cn1c(=O)n(Cc2ccco2)c(=O)c2ccccc21)NCC1CCCO1 (stereo unspecified)	7.23%	
c1ccc(CNCc2ccc(CNCc3ccccc3)cc2)cc1	1.49%	
COc1cc2c(cc1OC)CN(C(=O)c1cc(=O)c3ccccc3o1)CC2		2.91 µM (active)
COc1ccc(/C=C2/CCCc3ccccc3C2=O)cc1		0.651 µM (active)
Cc1ccc(C(=O)Cn2cccn2)cc1	11.3%	
Cc1cc(C)cc(-n2ccnc2SCC(=O)Nc2nc3ccccc3s2)c1	3.34%	
CCCOc1ccc(NC(=O)CC2C(=O)N(C)C(=S)N2Cc2ccc3c(c2)OCO3)cc1 (stereo unspecified)		18.4 µM (active)
ClC/C=C/C[n+]1ccccc1Cl	0%	
CCCOC(=O)c1[nH]c2c(c1C)C(=O)CC(c1cccs1)C2 (stereo unspecified)		0.651 µM (active)
Cc1cccc(N2CCN(C(=O)c3ccc(Nc4nc5ccccc5n5nnnc45)cc3)CC2)c1C	10.5%	
O=C(Nc1ccc(OC(F)(F)F)cc1)c1cc2c(=O)n3ccccc3nc2s1	7%	
CCN1CCN(c2ncnc3c2cnn3-c2ccc(C)c(C)c2)CC1	-9.73%	
CCc1cccc(C)c1NS(=O)(=O)c1cc(Br)cnc1N	3.61%	
COc1ccc(-c2nc3c(s2)CCc2onc(-c4ccc(Br)cc4)c2-3)cc1	0%	
C/C(CC(=O)NCc1ccc(Cl)cc1)=N\NC(=O)COc1ccc(C)cc1Br		5.17 µM (active)

SMILES	activity change, negative = cytotoxic	Potency
CC(C)C1N=C2c3ccccc3N=C(SCC(=O)c3ccc(O)c(O)c3)N2C1=O (stereo unspecified)		23.1 µM (active)
COC(=O)Cc1[nH]n(-c2nc3ccccc3s2)c(=O)c1C(C)=Nc1ccc(OC)cc1		9.2 µM (active)
CC(Nc1ccc(-c2nc(-c3ccco3)no2)cc1[N+](=O)[O-])c1ccccc1 (stereo unspecified)	-23.5%	
CCOc1ccc(N(CC)C(=O)c2cc3c(=O)oc4ccccc4c3s2)cc1	18.5%	
CN(C)C(=O)c1coc2nc3ccccc3nc12	-3.25%	
CC(=O)c1c(C)[nH]c(C(=O)COC(=O)CCOc2ccc(C)cc2)c1C	-18.7%	
CCCNC(=O)C1CCC(Cn2c(=O)c3sccc3n(Cc3ccccc3F)c2=O)CC1 (stereo unspecified)	3.19%	
O=C(Nc1ccc(S(=O)(=O)N2CCc3ccccc3C2)cc1)c1ccccc1		18.4 µM (active)
COCCn1c(CCC(=O)Nc2cc(C)ccc2C)nc2cccnc21	7.34%	
Cc1ccc(S(=O)(=O)c2nc(-c3cccs3)oc2N2CCCCC2)cc1	2.36%	
CC1(C)Cc2ccccc2-c2c[nH]c(=O)n21	6.54%	
O=C(N/N=C/c1ccc(Cl)c(Cl)c1)c1ccc2nc[nH]c2c1		18.4 µM (active)
Nc1ccc(C(=O)N2CCN(S(=O)(=O)c3ccc(Cl)cc3)CC2)cc1[N+](=O)[O-]	-16.3%	
COc1ccc(N2CCN(C(=O)COc3ccc4c(C)cc(=O)oc4c3)CC2)cc1	14.4%	
N#Cc1ccc(-c2cccs2)nc1SCc1ccc(Br)cc1	2.25%	
Cc1ccc(S(=O)(=O)N(CC(=O)Nc2cccc([N+](=O)[O-])c2)Cc2ccc(Cl)cc2)cc1	-5%	
COC(=O)C1C(=O)c2c([nH]c(C(=O)OCCSC)c2C)CC1C (stereo unspecified)	5.65%	
CCc1ccccc1OCC(=O)Nc1ccc(C)c(S(=O)(=O)N2CCCCCC2)c1		18.4 µM (active)
Cc1cc(C)cc(NC(=O)Cn2c(=O)c3ccccc3n3nncc23)c1	20.8%	
O=C(NNS(=O)(=O)c1ccc(F)cc1)c1ccc([N+](=O)[O-])cc1Cl	-17%	
CCc1cccc(NC(=O)CN(C)S(=O)(=O)c2ccc3[nH]c4c(c3c2)CCCC4)c1	-20.9%	
O=C(Nc1cccc(S(=O)(=O)Nc2ccc(Cl)cc2)c1)c1ccc2c(c1)OCCO2		8.2 µM (active)
CCN(Cc1ccccc1)S(=O)(=O)c1ccc2c(c1)CCCN2C(C)=O	4.43%	
Clc1ccc(CSc2nncn3c2cc2occc23)cc1	1.43%	
Cc1cccn2c(=O)c(C(=O)NC(C)c3ccccc3)cnc12 (stereo unspecified)	-5.19%	
CCc1ccc(CCC(=O)Nc2ccc(S(N)(=O)=O)cc2)o1	11%	

SMILES	activity change, negative = cytotoxic	Potency
CCOC(=O)c1c(C)[nH]c(C)c1C(=O)COC(=O)/C=C/c1cccc([N+](=O)[O-])c1	3.02%	
O=C(NNC(=S)NC(=O)c1cn(-c2ccccc2)nc1-c1ccccc1)c1ccncc1		8.2 µM (active)
C/C(=N/Nc1ccc(Cl)cc1)c1cnnc(-c2ccccc2)n1	2.92%	
Cc1cccc(-n2ccnc2SCC(=O)Nc2cc(C(F)(F)F)ccc2Cl)c1	-13%	
COc1cc(/C=C2\Oc3ccc(C#Cc4ccc(O)cc4)cc3C2=O)cc(OC)c1		16.4 µM (active)
O=C(Nc1ccccc1Cl)c1ccccc1S(=O)(=O)c1ccccc1[N+](=O)[O-]	7.37%	
COc1cc(C(=O)N2CCN(C(=O)COc3cccc(C)c3)CC2)cc(OC)c1OC	-6.07%	
CCCCOc1ccc(NC(=O)c2cc3c(n(-c4ccc(Cl)cc4)c2=O)CCCC3=O)cc1	-11.6%	
Cc1ccc(Cl)cc1NC(=O)C(C)n1nnc2sc(-c3ccccc3)cc2c1=O (stereo unspecified)	-2.42%	
CCOC(=O)N1CCN(S(=O)(=O)c2ccc(Br)cc2)CC1	-25.8%	
COc1ccccc1CNC(=O)CCn1c(=O)c2ccccc2n(CC(=O)Nc2cccc(Cl)c2)c1=O	1.39%	
CCC(C)[C@H]1COCCS(=O)(=O)N1Cc1ccc(C)cc1 (stereo partly specified)	15.7%	
CCOc1ccccc1NC(=O)CN1CCCN(Cc2cccc(Cl)c2)S1(=O)=O	4.79%	
CCOC(=O)c1ccc(NC(=O)C2CC(=O)NC(=Nc3ccc(C)c(C)c3)S2)cc1 (stereo unspecified)	-1.1%	
CCCn1c(=N)c(C(=O)NCc2ccccc2)cc2c(=O)n3cccc(C)c3nc21	2.22%	
COC(=O)C1(C)NC(c2ccc(C)cc2)C2C(=O)N(c3ccc(F)cc3)C(=O)C21 (stereo unspecified)	-1.4%	
Fc1ccc(-c2csc(-c3ccc(C4SCCS4)cc3)n2)cc1F	2.11%	
O=C(NCc1ccc(Cl)cc1)c1ccc2c(c1)nnn2C1CCCC1	-5.59%	
CC(C)C(=O)Nc1cccc(NC(=O)c2ccc([N+](=O)[O-])cc2Cl)c1	1.16%	
COc1ccc(CNC(=O)c2cc3c(=O)[nH]c4ccc(C)cc4c3s2)c(OC)c1	5.62%	
N#C/C=C/N1CCN(Cc2ccc3c(c2)OCO3)CC1	16%	
CC(=O)Nc1cccc(C(=O)OCC(=O)c2ccc3c(c2)OCO3)c1	42.1%	
N#Cc1nc(NCc2ccc(Cl)c(Cl)c2)c2ncn(CCCO)c2n1	0%	
Cc1ccccc1-c1cc(C(=O)NCc2cccs2)n(CC2CC(c3cccnc3)=NO2)n1 (stereo unspecified)		18.4 µM (active)
COc1ccc(-c2nc(=N)sn2-c2ccccc2)cc1	-25.8%	
CCOC(=O)c1cc2c(ccn2C)n1CC(=O)N1CCC(C)CC1		23.1 µM (active)

SMILES	activity change, negative = cytotoxic	Potency
COc1cc(C(=O)NCC(c2ccc(Cl)cc2)N2CCOCC2)cc(OC)c1OC (stereo unspecified)	8.9%	
CCOC(=O)CN1C(C(=O)c2ccccc2)=C(OC(=O)C(C)(C)C)c2ccccc2S1(=O)=O	5.45%	
COc1ccc(C)cc1N(CC(=O)N1CCC(C)CC1)S(=O)(=O)c1ccc(C)cc1	19.4%	
O=C(NCc1ccccc1)C1CCN(S(=O)(=O)c2ccc3[nH]c(=O)ccc3c2)CC1	0.516%	
CCOc1ccc(NC(=O)c2cn(C3CCCCC3)c(=O)c3c2c2ccccc2n3C)cc1	-1.1%	
COc1ccc(C2c3c(oc4ccccc4c3=O)C(=O)N2Cc2ccc3c(c2)OCO3)cc1 (stereo unspecified)	-6.25%	
Cc1ccc(S(=O)(=O)N(C)C2(C)CCS(=O)(=O)C2)cc1 (stereo unspecified)	4.15%	
CCOc1ccc(Br)cc1CSC(=N)N		23.1 µM (active)
Cc1ccc(C)c(S(=O)(=O)n2nc(C)c(S(=O)(=O)N3CCC(C)CC3)c2C)c1	-3.25%	
COc1ccc(Cn2c(=O)oc3ccccc32)cc1	-5.14%	
CCCC(=O)Nc1nc2ccc(NC(=O)c3c(F)c(F)c(OC)c(F)c3F)cc2s1		2.59 µM (active)
Cc1cccc(CC(=O)N2CC(=O)Nc3ccc(F)cc3C2c2ccccc2)c1 (stereo unspecified)	2.67%	
O=C1CCCN1C(=O)COc1ccc([N+](=O)[O-])cc1	-1.51%	
COc1ccc(-c2ccc(=O)n(CC(=O)Nc3ccc(Br)cc3F)n2)cc1	3.64%	
COc1cc2nc(C#Cc3nc4cc(OC)c(OC)cc4[nH]3)[nH]c2cc1OC	22.1%	
CCc1ccc(NC(=O)c2cnc3c(-c4ccccc4)c(C)nn3c2C)cc1	-2.78%	
Oc1ccc2ccccc2c1N=Nc1nccs1		14.6 µM (active)
Cc1ccc(C)c(-n2c(SCC(=O)O)nc3sc4c(c3c2=O)CCCC4)c1	-7.55%	
CCC(=O)Nc1c(C(=O)N2CCN(c3ccc(F)cc3)CC2)oc2ccccc12	-8.2%	
NNC(=O)C1CCCn2c1nc1sc3c(c1c2=O)CCCC3 (stereo unspecified)	0.859%	
Cc1ccsc1C1C(C#N)=C(N)OC2=C1C(=O)CC(C)C2 (stereo unspecified)	11.3%	
S=c1[nH]c(=S)c2n[nH]nc2[nH]1	-28.9%	
COc1cc(C(=O)NCc2ccncc2)cc(Br)c1OCc1ccccc1	-18.9%	
